L3MBTL1 inh = inhibitors of human L3MBTL1 | Q9Y468 | AlphaScreen L3MBTL1–H3K9me1 peptide binding | Potency, µM (doses to about 57.1 µM), hits mostly inhibitors | 230,000 tested, 0.66% active | AID 485360; further: nearly all actives have a fitted effect of over 60% in size
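AlphaScreen assay: L3MBTL1 (50 nM final) was preincubated 30 min at room temperature with biotinylated H3(1-15)K9me1 peptide (75 nM final), then 30 min with library compounds; streptavidin donor and nickel chelate acceptor beads (10 ug/mL final) added, 30 min dark.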
JMJD2A Tudor = JMJD2A Tudor domain (human) inhibition | Potency, µM (top dose mostly 114 µM), most hits filed as inhibitors | AlphaScreen JMJD2A-Tudor / H3K4me3 peptide binding | 390,000 tested, 4.4% active | AID 504339 | O75164; further: nearly all actives have a fitted effect of over 50% in size
PI5P4Ka inh = inhibitors of human PI5P4K alpha; 330,000 tested, 1.2% active; max response, %; P48426; PI5P4Kalpha enzyme, ADP-Glo luminescence, 60 min; hits give low values; active means max response of -50% or lower; inconclusive means between -30% and -50%; inactive means -30% or higher; further: value at the top dose of about 77 µM
Target sequence (P48426 whole entry, looked up): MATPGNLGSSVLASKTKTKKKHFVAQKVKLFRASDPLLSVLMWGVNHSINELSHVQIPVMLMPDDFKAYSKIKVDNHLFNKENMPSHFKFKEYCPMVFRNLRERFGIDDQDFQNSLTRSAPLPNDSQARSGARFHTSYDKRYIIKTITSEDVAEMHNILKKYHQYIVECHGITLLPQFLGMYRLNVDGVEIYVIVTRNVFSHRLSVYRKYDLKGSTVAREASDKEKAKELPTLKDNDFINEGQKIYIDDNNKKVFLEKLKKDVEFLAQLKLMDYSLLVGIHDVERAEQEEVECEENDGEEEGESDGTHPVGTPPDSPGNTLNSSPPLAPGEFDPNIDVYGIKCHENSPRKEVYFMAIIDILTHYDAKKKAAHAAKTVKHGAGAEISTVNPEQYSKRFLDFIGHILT
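ADP-Glo luminescence end-point read after a 60 min room-temperature kinase reaction of PI5P4Kalpha plus substrate, initiated with ATP at 5 microM final. Buffer: 0.038 M HEPES pH 7.4, EGTA, 0.1% CHAPS, 5% DMSO.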
BAZ2B block = blocks human BAZ2B. Potency, µM (titrated, usually from 114 µM), actives largely listed as inhibitors. AlphaScreen BAZ2B-H3K14Ac peptide displacement. 360,000 tested, 4.4% active. AID 504333. Q9UIF8; further: nearly all actives have a fitted effect of over 60% in size
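Inhibition is scored as reduced AlphaScreen emission. The BAZ2B/b-H3(5-23)K14Ac complex (50 nM each) in PBS pH 7.4, 0.01% Tween-20 meets compound (up to 110 uM) for 30 min at RT before bead addition.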
KDM4E inh = blocks human JMJD2E demethylase activity. JMJD2E catalytic domain, FDH-coupled NADH fluorescence (FDH is formaldehyde dehydrogenase). Potency, µM (series often up to 57.1 µM), most hits filed as inhibitors. 230,000 tested, 1.6% active. AID 2147. B2RXH2; active means well fitted inhibition curve with a large enough effect, not every such curve was filed as active; inconclusive means small, poorly fitted or top-dose-only effect, or another doubt; inactive means no such curve, though single readings can be large or run the other way; further: nearly all actives have a fitted effect of over 50% in size
Target sequence (B2RXH2 1-337 limits assumed): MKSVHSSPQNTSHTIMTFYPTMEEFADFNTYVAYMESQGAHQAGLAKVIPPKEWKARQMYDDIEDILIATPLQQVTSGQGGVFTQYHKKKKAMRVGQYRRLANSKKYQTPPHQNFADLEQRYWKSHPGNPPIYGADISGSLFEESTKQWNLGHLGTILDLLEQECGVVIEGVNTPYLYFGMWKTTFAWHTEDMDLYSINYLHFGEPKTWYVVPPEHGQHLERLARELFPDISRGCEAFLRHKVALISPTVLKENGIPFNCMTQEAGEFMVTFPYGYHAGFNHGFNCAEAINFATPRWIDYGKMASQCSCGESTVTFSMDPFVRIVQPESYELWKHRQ
HP1b chromo inh = inhibitors of HP1-beta chromodomain binding to methylated histone tails; P83916; AlphaScreen HP1-beta / biotin-H3K9me3 peptide binding; Potency, µM (titrated, usually from 114 µM), actives largely listed as inhibitors; 390,000 tested, 0.56% active; AID 540317; further: nearly all actives have a fitted effect of over 70% in size
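HP1-beta protein (50 nM final) preincubated 30 min at room temperature with biotinylated H3(1-18)K9me3 peptide (50 nM) in PBS pH 7.4, 0.01% Tween-20, then compound added for 30 min. AlphaScreen streptavidin donor/nickel chelate acceptor beads (10 ug/mL final), 30 min dark, luminescence read.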
Hits are given with their value; [ ] = remark or other dose. Most compounds without a hit are left out; they make up all but 5.7% or so of the library. Unless noted, the call rests on the fitted dose curve; in most records, active means well fitted inhibition curve with a large enough effect; inconclusive means small, poorly fitted or top-dose-only effect; inactive means no such curve, though single readings can be large or run the other way.

Screening O=C(CC1S/C(=N/N=C/C=C/c2ccccc2)NC1=O)Nc1ccc(C(=O)O)cc1 (centres undefined) returned JMJD2A Tudor inactive, PI5P4Ka inh -77, BAZ2B block 79µM, KDM4E inh inactive and HP1b chromo inh inactive.
For COc1cc(N2C(=O)C=CC2=O)ccc1N1C(=O)C=CC1=O the results were JMJD2A Tudor 4.47µM, PI5P4Ka inh -68.2 and HP1b chromo inh inconclusive.
Cc1ccc(C(=O)N/C(=C\c2ccc(-c3ccccc3[N+](=O)[O-])o2)C(=O)NCCN(C)C)cc1 was read as L3MBTL1 inh inactive, JMJD2A Tudor 56.2µM, PI5P4Ka inh inactive, BAZ2B block inactive and HP1b chromo inh inconclusive.
`CCC1CN(C(=O)N2CCC(C(=O)N3CCN(c4ccccc4)CC3)CC2)c2ccccc2O1` (centres undefined) gave JMJD2A Tudor inactive, BAZ2B block inactive and HP1b chromo inh inactive.
For Cc1onc(-c2c(Cl)cccc2Cl)c1C(=O)c1c[nH]c(C(=O)NCC2CCCO2)c1 (centres undefined) the results were L3MBTL1 inh inactive, JMJD2A Tudor inactive, PI5P4Ka inh inactive, BAZ2B block inactive, KDM4E inh inactive and HP1b chromo inh inactive.
`CC(=O)N1CCN(c2ccc(NCc3ccco3)cc2)CC1` gave L3MBTL1 inh inactive, JMJD2A Tudor inactive, BAZ2B block inconclusive and HP1b chromo inh inactive.
Cc1ccc2c(C)c(C(=O)N3CCC(c4nc5ccccc5s4)CC3)oc2c1C was read as JMJD2A Tudor inactive, BAZ2B block inactive and HP1b chromo inh inactive.
`CCOCCCNC(=O)/C(C#N)=C/c1cc(C)c(O)c(C)c1` gave L3MBTL1 inh inactive, JMJD2A Tudor inactive, PI5P4Ka inh inactive, BAZ2B block inactive, KDM4E inh inactive and HP1b chromo inh inactive.
For COc1ccc(NC(=O)CSc2oc(-c3ccc(C)cc3)nc2S(=O)(=O)c2ccc(C)cc2)c(OC)c1 the results were JMJD2A Tudor 56µM, BAZ2B block inactive and HP1b chromo inh inconclusive.
For CCNC(=S)NNC(=O)c1ccccn1 the results were L3MBTL1 inh 3.5µM, JMJD2A Tudor 25µM, PI5P4Ka inh inactive, BAZ2B block 3.2µM, KDM4E inh inconclusive and HP1b chromo inh inactive.
For CC(=O)OCC(NC(=O)C(COCc1ccccc1)NC(=O)OC(C)(C)C)C1OC(n2cc(F)c(=O)[nH]c2=O)C(OC(C)=O)C1OC(C)=O (centres undefined) the results were JMJD2A Tudor inactive and HP1b chromo inh inactive.
For Nc1ccc(Nc2ccccc2N)cc1 the results were L3MBTL1 inh inactive, JMJD2A Tudor 50µM, BAZ2B block 35µM, KDM4E inh inconclusive and HP1b chromo inh inconclusive.
Screening O=C(CCc1nnc2ccc(NCc3ccco3)nn12)N1CCN(c2ccccc2)CC1 returned JMJD2A Tudor 40µM, PI5P4Ka inh inconclusive, BAZ2B block 50µM and HP1b chromo inh inactive.
`O=C(CCC(=O)Nc1cc(C(F)(F)F)ccc1Cl)N/N=C\c1cc([N+](=O)[O-])ccc1O` gave JMJD2A Tudor inactive, PI5P4Ka inh inactive, BAZ2B block inactive and HP1b chromo inh inactive.
Screening CCN1CCN(C(=O)c2cc(-c3ccco3)nc3ccccc23)CC1 returned L3MBTL1 inh inconclusive, JMJD2A Tudor inactive, PI5P4Ka inh inactive, BAZ2B block 71µM and HP1b chromo inh inactive.
C=CCN1C=C/C(=C\C=C(C#N)C#N)c2ccccc21 was read as L3MBTL1 inh inconclusive, JMJD2A Tudor 22µM, PI5P4Ka inh inactive, BAZ2B block 3.2µM, KDM4E inh inactive and HP1b chromo inh inconclusive.
Screening O=C(Nc1nnc(-c2ccco2)o1)c1ccc(N2C(=O)CCC2=O)cc1 returned JMJD2A Tudor 28.2µM, PI5P4Ka inh inactive, BAZ2B block 17.8µM, KDM4E inh inactive and HP1b chromo inh inactive.
Screening CCOC(=O)C(C(=O)OCC)c1cc(Br)c2noc3c2c1C(=O)c1ccccc1-3 returned L3MBTL1 inh inconclusive, JMJD2A Tudor 50µM, PI5P4Ka inh inactive, BAZ2B block 7.9µM, KDM4E inh inconclusive and HP1b chromo inh inconclusive.
`O=C(CCCCn1c(=O)c2ccccc2n(Cc2cccc(Cl)c2)c1=O)NCc1ccc2c(c1)OCO2` gave JMJD2A Tudor inactive, BAZ2B block inactive and HP1b chromo inh inactive.
For CN(C)/N=C/C=C1\CCC/C(=C\c2ccc(F)c(F)c2)C1=O the results were L3MBTL1 inh inactive[11.4 µM], JMJD2A Tudor inconclusive, PI5P4Ka inh inactive, BAZ2B block 40µM, KDM4E inh inactive and HP1b chromo inh inconclusive.
Screening COc1cc(CNCc2ccccn2)ccc1OCC(=O)NC1CCCCC1 returned L3MBTL1 inh inconclusive, JMJD2A Tudor inconclusive, PI5P4Ka inh inactive, BAZ2B block 56µM, KDM4E inh inactive and HP1b chromo inh inactive.
Screening CCC(CO)Oc1cc(NC(=O)c2cccc(C)c2)c2ncn(C(C)C)c2c1 (centres undefined) returned L3MBTL1 inh inactive, JMJD2A Tudor inactive, PI5P4Ka inh inactive and HP1b chromo inh inactive.
`COc1ccc(-c2sc(Nc3ccccc3)n[n+]2-c2ccccc2)cc1Br` gave L3MBTL1 inh inactive, JMJD2A Tudor 79µM, PI5P4Ka inh inactive, BAZ2B block 50µM and HP1b chromo inh inactive.
COc1ccccc1CN(Cc1cccnc1)S(=O)(=O)c1ccc(-n2cnnn2)c(OC)c1 was read as JMJD2A Tudor inactive, PI5P4Ka inh inactive, BAZ2B block inactive and HP1b chromo inh inactive.
Screening Cc1cccc(CN2CCN(C(c3ccccc3)c3ccc(Cl)cc3)CC2)c1 (centres undefined) returned L3MBTL1 inh inactive, JMJD2A Tudor 79µM, PI5P4Ka inh inconclusive, BAZ2B block 50µM, KDM4E inh inactive and HP1b chromo inh inactive.
Screening O=C(Nc1cccc(CNCCc2c[nH]c3ccccc23)c1)c1ccccc1Cl returned JMJD2A Tudor 45µM, PI5P4Ka inh inactive, BAZ2B block 50µM and HP1b chromo inh inactive.
CC[n+]1c(C)sc2c3ccsc3ccc21 was read as L3MBTL1 inh inactive, JMJD2A Tudor 56µM, PI5P4Ka inh inconclusive, KDM4E inh inactive and HP1b chromo inh inconclusive.
`O=S(=O)(c1ccc2c(c1)OCCO2)N1CCN(S(=O)(=O)c2c(F)ccc(O)c2F)CC1` gave JMJD2A Tudor inactive.
Cc1ccc(-c2csc(=Nc3ccccc3)n2Cc2ccc3c(c2)OCO3)cc1C was read as JMJD2A Tudor inconclusive, BAZ2B block 100µM and HP1b chromo inh inactive.
For O=C1CCCC2=C1C1(CCSC1)N=C(Nc1nc3ccccc3o1)N2 (centres undefined) the results were JMJD2A Tudor inactive.
For Cc1c(Br)cc(C(=O)NCc2ccco2)c(C)c1C the results were JMJD2A Tudor inactive, PI5P4Ka inh inconclusive, BAZ2B block 56µM, KDM4E inh inactive and HP1b chromo inh inactive.
`COc1cccc([C@@H]2CC=C(C(=O)O)[C@H](c3ccc(Br)cc3)N2S(=O)(=O)c2ccc(C)cc2)c1` gave L3MBTL1 inh inactive, JMJD2A Tudor inactive, PI5P4Ka inh inactive and HP1b chromo inh inactive.

Bioassay records: PubChem BioAssay, National Center for Advancing Translational Sciences (NCATS)
